Test results from ChEMBL document CHEMBL4513216, “Probing the Open Global Health Chemical Diversity Library for Multistage-Active Starting Points for Next-Generation Antimalarials” (ACS Infect Dis, 2020).
Screen size: about 68,000 compounds; about 2,700 (4%) showed an effect of 50% or more. The entries come from a sample that favours strong results as a whole.

Test system: Plasmodium berghei
Experiment: Screen against P. berghei liver stage (PbLuc), transformed with Luciferase, at 2uM
Assay type: functional, HepG2
Details: tested at 2 uM

Compared with `CCN(Cc1cnc(NCc2ccccc2)nc1)C1CCS(=O)(=O)C1` (stereo not drawn), `CNC(=O)CN(C)c1cncc(OCc2ccccc2)n1` is higher in INHIBITION: -30.2% for the first, -22.24% for the second.

Compared with `CN(C)Cc1nnc(C2CCCN(Cc3ccc(Cl)s3)C2)n1C` (stereo not drawn), `Cn1ncc2c1CCCC2NCc1ccc(Cl)s1` (stereo not drawn) is lower in INHIBITION: 7.64% for the first, -21.31% for the second.

Compared with `CC(=O)Nc1nc(C2CCN(C(=O)C3CCC3)CC2)cs1`, `O=C(NC1CCN(C(=O)C2CCCCC2)C1)c1ccncc1Cl` (stereo not drawn) is lower in INHIBITION: -49.56% for the first, -56.84% for the second.

Compared with `Fc1ccc(CN2CCC(c3n[nH]c4ncccc34)CC2)cc1F`, `Fc1cccc(CN2CCC(c3n[nH]c4ncccc34)CC2)c1F` is lower in INHIBITION: 19.51% for the first, 12.36% for the second.

First: Fc1cccc(Cl)c1CN1CCC(c2n[nH]c3ncccc23)CC1
Second: OCC1(Cc2cccc(Cl)c2)CCCN(c2ncccn2)C1 (stereo not drawn)
The INHIBITION of the first is higher: 53.65% for the first, -16.17% for the second.

Going from `COc1cccc(CN(C)Cc2[nH]c3ccccc3c2C)c1O` to `CN(Cc1cccc(OCCO)c1)Cc1cccc2ncccc12`, the INHIBITION rises from 33.32% to 37.5%.

Compared with `CCc1nc(C)c(C(=O)NCC2COc3cc(OC)ccc3C2)o1` (stereo not drawn), `COc1ccc2c(c1)OCC(CNC(=O)c1cc[nH]c1C)C2` (stereo not drawn) is lower in INHIBITION: 76.56% for the first, 23.79% for the second.

Compared with `COc1ccc2c(c1)OCC(CNC(=O)c1ccncc1)C2` (stereo not drawn), `COc1ccccc1CC(=O)N1CCC(NCc2ccncc2)CC1` is higher in INHIBITION: 31.38% for the first, 44.71% for the second.

Compared with `CCCC(=O)N1CCCCC1c1nc(N(C)C)ncc1-c1cc(C)no1` (stereo not drawn), `COc1ccccc1CC(=O)N1CCCC1Cn1nc(C)cc1C` (stereo not drawn) is higher in INHIBITION: -54.53% for the first, -43.79% for the second.

Going from `COCCNC(=O)Cn1c(C)cc2nc(SC)n(CC(C)C)c(=O)c21` to `COCCNS(=O)(=O)c1ccc(Cl)c(C(=O)N(C)Cc2sccc2C)c1`, the INHIBITION rises from -24.15% to 64.37%.

Going from `Cn1ncc2c(NCCOCc3ccccc3)nc(C3CCCC3)nc21` to `Cc1cccc(CNC2CCCc3c2cnn3Cc2ccccc2)c1` (stereo not drawn), the INHIBITION rises from -19.29% to -2.26%.

First: COCCNS(=O)(=O)c1ccc(Cl)c(C(=O)N(C)Cc2ccsc2)c1
Second: CNS(=O)(=O)c1csc(C(=O)N(C)Cc2sccc2C)c1
The INHIBITION of the first is lower: 13.76% for the first, 46.97% for the second.

First: COCC(=O)N1CCC2(CCC(C(=O)N3CCCC3)O2)CC1 (stereo not drawn)
Second: CC(C)(C)c1cc(C[C@H]2CNCC[C@H]2CC(=O)N2CCCCC2)no1
The INHIBITION of the first is higher: 41.38% for the first, -13.88% for the second.

Compared with `O=C(NC1CCC1)[C@@H]1CCO[C@@H]2CCN(C3CCCC3)C[C@H]21`, `O=C(NC1CCC1)[C@@H]1CCO[C@@H]2CCN(C3CCCC3)C[C@@H]21` is lower in INHIBITION: 51.26% for the first, 23.93% for the second.

Going from `O=C(NC1CC1)[C@@H]1CCO[C@@H]2CCN(C3CCCC3)C[C@H]21` to `O=C(NCc1nnc2n1CCCCC2)N(CC1CCOC1)C1CC1` (stereo not drawn), the INHIBITION falls from -0.18% to -1.21%.

Going from `CN1CCOC[C@H]1c1nc(-c2ccc(F)cc2F)c[nH]1` to `Cn1ncc2c1CCCC2NCc1cccc(F)c1` (stereo not drawn), the INHIBITION falls from 3.55% to -33.95%.

First: CC(C)(CNc1ccc2ccc(F)cc2n1)NS(C)(=O)=O
Second: CC(C)(CCS(C)(=O)=O)CNc1ccc2ccc(F)cc2n1
The INHIBITION of the first is lower: 5.92% for the first, 50.93% for the second.

First: CS(=O)(=O)CCOCCNc1ccc2ccc(F)cc2n1
Second: CS(=O)(=O)c1ccc(C(=O)NCc2nc3cc(F)ccc3[nH]2)cc1
The INHIBITION of the first is lower: 35.63% for the first, 44.61% for the second.

First: CCc1nnc2n1CCN(C(=O)CN(C)C1CC1)C2
Second: CCc1nnc2n1CCN(C(=O)CN(CC)CC)C2
The INHIBITION of the first is lower: -3.06% for the first, 58.05% for the second.

Compared with `CCc1nnc2n1CCN(C(=O)c1cc3ccc(F)cc3nc1C)C2`, `CCc1nnc2n1CCN(C(=O)c1ccc3nc(C)c(C)nc3c1)C2` is lower in INHIBITION: 54.85% for the first, -72.78% for the second.

Going from `CCc1nnc2n1CCN(C(=O)c1cc3cc(C)ccc3[nH]1)C2` to `CCc1nnc2n1CCN(C(=O)c1cc3ccc(C)cc3[nH]1)C2`, the INHIBITION rises from 37.68% to 58.05%.

Going from `CCc1nnc2n1CCN(C(=O)c1cc3ccccc3[nH]1)C2` to `CCc1nnc2n1CCN(C(=O)CN(C)Cc1ccccc1)C2`, the INHIBITION falls from -3.06% to -34.45%.

First: CCc1nnc2n1CCN(C(=O)c1ccc(C(F)(F)F)nc1C)C2
Second: CCc1cccc(OCC(=O)NC(C)c2nnc3n2CCC3)c1 (stereo not drawn)
The INHIBITION of the first is lower: -41.59% for the first, 0.31% for the second.

First: COc1cccc2c1N(C(=O)c1ccc(C)nc1)CCC2
Second: COc1cccc(CC(=O)N2CCCC(n3nc(C)cc3C)C2)c1 (stereo not drawn)
The INHIBITION of the first is lower: 0.79% for the first, 62.75% for the second.

First: CC(C)C1CN(C(=O)c2ccsc2)CCS1 (stereo not drawn)
Second: CC(Cn1cccn1)NC(=O)c1ccsc1 (stereo not drawn)
The INHIBITION of the first is higher: -9.94% for the first, -18.04% for the second.

Compared with `CN(C)c1cc(NCc2cnc3n2CCN(CC2CC2)CC3)ncn1`, `CC1c2ncc(CNC(=O)C3CC3)n2CCN1CC1CCC1` (stereo not drawn) is higher in INHIBITION: 34.04% for the first, 35.07% for the second.

Going from `O=C(NCc1ccccn1)[C@]12COC[C@H]1CN(Cc1ccsc1)C2` to `COc1ccccc1CC(=O)N1CCC(NCc2ccccn2)CC1`, the INHIBITION rises from 42.62% to 57.64%.

First: Cc1ccc2nc(C)cc(C(=O)NC(C)c3nnn[nH]3)c2c1 (stereo not drawn)
Second: CC(NC(=O)Nc1ccc(F)c(F)c1)c1nc[nH]n1 (stereo not drawn)
The INHIBITION of the first is lower: -67.78% for the first, -5.51% for the second.

First: CCCc1nnsc1C(=O)N1CCN(CC(C)O)CC1 (stereo not drawn)
Second: Cc1ccc(C(=O)N2CCN(C(=O)C(C)n3ccnc3)CC2)cc1F (stereo not drawn)
The INHIBITION of the first is lower: -47.97% for the first, 38.65% for the second.

Compared with `CC(=O)N1CCC(C(=O)NCc2ncc(-c3ccccc3)o2)CC1`, `COc1ccccc1CC(=O)N1CCC(NCc2cccnc2)CC1` is lower in INHIBITION: 45.67% for the first, -135.87% for the second.

Compared with `COc1ccc2c(c1)sc(=NC(=O)CSCC(=O)Nc1nccs1)n2C`, `Cn1c(=NC(=O)CSCC(=O)Nc2nccs2)sc2ccccc21` is lower in INHIBITION: 54.16% for the first, -29.3% for the second.

Compared with `CCn1c(=NC(=O)CSCC(=O)Nc2nccs2)sc2ccccc21`, `CC(C)n1c(=O)c2sccc2n(CC(=O)Nc2ccccc2)c1=O` is higher in INHIBITION: -35.96% for the first, 10.62% for the second.

First: Cc1ccnc(C2CCN(C(=O)c3cnn(C)c3)CC2)n1
Second: Cc1ccc(N2CC[C@H]3CN(C(=O)c4ccn(C)n4)C[C@H]3C2)nn1
The INHIBITION of the first is higher: 11.74% for the first, -32.66% for the second.

First: CCn1cc(NC(=O)C2CCN(CC(=O)NC(C)(C)CC)CC2)cn1
Second: Cc1cccc(OCCC(=O)N2CCCN(CC(N)=O)CC2)c1C
The INHIBITION of the first is higher: 7.13% for the first, -5.2% for the second.

Going from `CC(C(=O)N1CCN(c2ccc(F)cc2)CC1)n1ccnc1` (stereo not drawn) to `CC(C(=O)N1CCN(C(=O)c2ccc(F)cc2)CC1)n1ccnc1` (stereo not drawn), the INHIBITION rises from -20.89% to 54.41%.

First: O=C(NCc1cnc2n1CCN(Cc1ccoc1)C2)c1ccno1
Second: Nc1ccnc(N2CCCC(CO)(Cc3cccc(Cl)c3)C2)n1 (stereo not drawn)
The INHIBITION of the first is lower: 42.64% for the first, 57.51% for the second.

Going from `COC1CN(C(=O)NC2CCCC2)CCC(=O)N(C)c2ccccc21` (stereo not drawn) to `CNc1cccc(C2CCCN(C(=O)c3cncs3)C2)n1` (stereo not drawn), the INHIBITION falls from 15.96% to -33.77%.

Going from `Cc1cnc(C)c(N2CCCC(CO)(Cc3cccc(Cl)c3)C2)n1` (stereo not drawn) to `Cc1cc(C)n(C2CCCN(C(=O)Cc3cccc(F)c3)C2)n1` (stereo not drawn), the INHIBITION rises from 8.14% to 14.06%.

Going from `O=C(NCC1CCC2(CCNCC2)CO1)c1cnccn1` (stereo not drawn) to `Cn1ccnc1CN1CCC2(CC1)CC(Oc1cccnc1)C2`, the INHIBITION rises from -13.14% to 24.83%.

Going from `CC(C)(C)n1ncc2c1CCCC2NCc1ccc2c(c1)OCCO2` (stereo not drawn) to `CC(C)(C)n1ncc2c1CCCC2NCc1ccc2c(c1)CCO2` (stereo not drawn), the INHIBITION rises from -12.39% to 64.67%.

Compared with `Cc1cccc(CNC2CCCc3c2cnn3C)c1` (stereo not drawn), `Cc1ccc(CNC2CCCc3c2cnn3C)s1` (stereo not drawn) is lower in INHIBITION: 51.21% for the first, 28.51% for the second.

Compared with `Cn1ncc2c1CCCC2NCc1ccc(Br)s1` (stereo not drawn), `CCn1ncc2c1CCCC2NCc1ccc2c(c1)CCO2` (stereo not drawn) is lower in INHIBITION: 54.86% for the first, -7.81% for the second.

First: CC(C)(C)c1nc(CC(=O)Nc2cnccc2O)cs1
Second: CCCN(Cc1ccccc1O)S(=O)(=O)C(C)CC (stereo not drawn)
The INHIBITION of the first is lower: -5.75% for the first, 17.48% for the second.

First: CN1CCCC(CCC(=O)N2CCc3c(nc(CC4CC4)[nH]c3=O)C2)C1 (stereo not drawn)
Second: Cc1noc([C@@H]2C[C@H]3CN(C(=O)C4CCN(C)CC4)C[C@H]3O2)n1
The INHIBITION of the first is lower: 10.1% for the first, 33.12% for the second.

Compared with `CC1=Nc2c(c(=O)[nH]n2C2CCCCC2)C(c2cccnc2)S1` (stereo not drawn), `Cc1ccc(CC(=O)N2CCCC(n3nc(C)cc3C)C2)cn1` (stereo not drawn) is higher in INHIBITION: -30.12% for the first, 5.59% for the second.

Compared with `COCC1CC2(CCN(Cc3nccn3C)CC2)CN1c1ncccn1` (stereo not drawn), `COC1CC2(CCN(Cc3nccn3C)CC2)C1` is higher in INHIBITION: 12.88% for the first, 52.66% for the second.

Going from `CCOC1CC2(CCN(Cc3nccn3C)CC2)C1` to `CC(C)COC1CC2(CCN(Cc3nccn3C)CC2)C1`, the INHIBITION rises from 16.98% to 58.93%.

First: Cn1ccnc1CN1CCC2(CC1)COC2
Second: CN(Cc1ccncc1)C1COC2(CCN(Cc3nccn3C)CC2)C1 (stereo not drawn)
The INHIBITION of the first is lower: 24.23% for the first, 64.31% for the second.

First: COC1COC2(CCN(Cc3ccc4c(c3)OCO4)CC2)C1 (stereo not drawn)
Second: CCOC1COC2(CCN(Cc3ccc4c(c3)OCO4)CC2)C1 (stereo not drawn)
The INHIBITION of the first is higher: 22.16% for the first, -59.24% for the second.

Compared with `CN(Cc1ccncc1)C1COC2(CCN(Cc3cccs3)CC2)C1` (stereo not drawn), `CN(Cc1ccncc1)C1COC2(CCN(Cc3ccccn3)CC2)C1` (stereo not drawn) is higher in INHIBITION: -3.11% for the first, 23.59% for the second.

Going from `COC1CC2(CCN(Cc3ccc4c(c3)OCO4)CC2)C1` to `COc1ccc(CC(=O)N2CCCC(n3nc(C)cc3C)C2)cc1` (stereo not drawn), the INHIBITION falls from 69.22% to 52.87%.

Going from `N#Cc1cccc(CN2CC3(CCCCN3c3cccnc3)CC2=O)c1` (stereo not drawn) to `Cc1cc(C)n(C2CCCN(C(=O)Cc3ccc(C#N)cc3)C2)n1` (stereo not drawn), the INHIBITION falls from 12.57% to -11.34%.

First: CN(C)CC(c1ccccc1)N(C)C(=O)c1cccc(NCC(=O)O)c1 (stereo not drawn)
Second: CSC(C)CCN(Cc1ccccn1)Cc1sccc1C (stereo not drawn)
The INHIBITION of the first is higher: 8.26% for the first, -22.06% for the second.

First: Cc1cccc(-n2ncc3c2CCCC3NCC(C)(C)CO)c1C (stereo not drawn)
Second: COc1ccc(CC(=O)N2CCCC(n3nc(C)cc3C)C2)cc1F (stereo not drawn)
The INHIBITION of the first is higher: 45.82% for the first, 6.3% for the second.
